Results on 27 molecules are retold here after the supplement of paper PMC7366291.

Counter-ions that a name gives are not always drawn. ± gives the standard deviation or the standard deviation of the averaged measurements.

Common to all, as to settings: 25 µM; exposure: 24-48 hpf
Test [1] concerns Danio rerio Tg(wt1b:EGFP) embryo, pronephros. As to the kind of experiment: glomerular separation, fold change vs DMSO control; higher = glomeruli further apart (abnormal). The method in brief:
(§1)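 Every feature is expressed as a fold change relative to the averaged DMSO-treated embryos of the same day. The exposure ran from 24 to 48 hpf at 28.5°C, with dechorionated Tg(wt1b:EGFP) zebrafish embryos in HEPES-buffered E3 containing 0.003% PTU, 0.5% DMSO and 25 μM compound. Dorsal pronephros images taken in agarose-filled 96-well plates were reduced to maximum projections, on which 16 reference points were set by hand in Fiji for a macro to compute distances and angles. Values more than 2 SD from the feature mean were not used.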

The test system is the same in test [2]. As to the kind of experiment: glomerular width (mean of left and right), fold change vs DMSO control; higher = wider glomerulus. The method in brief: as §1
Test [3] has the same test system. Briefly: fraction of imaged embryos annotated as normal kidney; higher = less nephrotoxic; extreme values may be limits of the assay. The method in brief: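 From 24 to 48 hpf at 28.5°C, dechorionated Tg(wt1b:EGFP) zebrafish embryos in 12-well plates were kept in 5 mM HEPES-buffered E3 with 0.003% PTU, 0.5% DMSO and 25 μM compound. Pronephroi were imaged by widefield fluorescence at 470 nm and judged by eye from maximum projections. Reported is the proportion of embryos per treatment in the normal-kidney category.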

Test [4] shares this test system. As to the kind of experiment: pronephric angle neck segment to proximal convoluted tubule (mean of left and right), fold change vs DMSO control; higher = larger pronephric angle. In a few lines:
as §1

For the molecule `NS(=O)(=O)c1cc2c(cc1Cl)NC(C(Cl)Cl)NS2(=O)=O` (stereo not drawn) [Trichlormethiazide], the glomerular separation in test [1] was 0.873 ± 0.36. For the same molecule, the glomerular width in test [2] came to 0.992 ± 0.012. Also, in test [3], the “fraction of imaged embryos annotated as normal kidney” value (from here on “fraction of imaged embryos annotated”) came to 0.75. Also, in test [4], the “pronephric angle neck segment” value came to 0.899 ± 0.015.
The molecule `CCCCNC(=O)NS(=O)(=O)c1ccc(C)cc1` [Tolbutamide] gave a glomerular separation in test [1] of 1.01 ± 0.53. In test [2], this molecule came in with a glomerular width of 1.01 ± 0.014. Also, the “fraction of imaged embryos annotated” value in test [3] came to 0.833. Also, the “pronephric angle neck segment” value in test [4] turned out to be 1.04 ± 0.023.
In test [1], `CN1CCCN(C(c2ccccc2)c2ccc(Cl)cc2)CC1` (stereo not drawn) [Homochlorcyclizine dihydrochloride] displayed a glomerular separation of 1.08 ± 0.45. In addition, the glomerular width in test [2] turned out to be 0.975 ± 0.015. Besides, the “fraction of imaged embryos annotated” value in test [3] was determined as 1. The “pronephric angle neck segment” value in test [4] was determined as 1.013 ± 0.0017.
With `C1N2CN3CN1CN(C2)C3` [Methenamine], the glomerular separation in test [1] was determined as 0.642 ± 0.2. Besides, the glomerular width in test [2] is 0.975 ± 0.051. Further, in test [3], the “fraction of imaged embryos annotated” value worked out at 0.917. The “pronephric angle neck segment” value in test [4] amounted to 0.994 ± 0.029.
`COc1c2occc2c(OC)c2c(=O)cc(C)oc12` [Khellin] gave a glomerular separation in test [1] of 0.835 ± 0.39. In test [2], this molecule gave a glomerular width of 1 ± 0.033. In addition, in test [3], the “fraction of imaged embryos annotated” value came to 1. In test [4], the “pronephric angle neck segment” value was 1.03 ± 0.0013.
Molecule `CN1CCC(=C2c3ccccc3CCc3sccc32)CC1` [Pizotifen malate] had a glomerular separation in test [1] of 1.26 ± 0.48. The molecule further registered a glomerular width in test [2] of 0.84842 ± 0.00054. In addition, the “fraction of imaged embryos annotated” value in test [3] was found to be 1. Further, the “pronephric angle neck segment” value in test [4] turned out to be 1.06 ± 0.0029.
In test [1], `COc1ccc(C[C@@H]2c3cc(OC)c(OC)cc3CC[N@+]2(C)CCC(=O)OCCCCCOC(=O)CC[N@@+]2(C)CCc3cc(OC)c(OC)cc3[C@H]2Cc2ccc(OC)c(OC)c2)cc1OC` [Cisatracurium besylate] returned a glomerular separation of 0.571 ± 0.3. In test [2], this molecule came in with a glomerular width of 1.21 ± 0.0036. Also, the “fraction of imaged embryos annotated” value in test [3] worked out at 0.833. The “pronephric angle neck segment” value in test [4] was found to be 0.984 ± 0.035.
Regarding `CCCSc1ccc2[nH]c(NC(=O)OC)nc2c1` [Albendazole], in test [1], the glomerular separation was determined as 3.72 ± 1.5. Also, the glomerular width in test [2] was determined as 0.591 ± 0.025. The “fraction of imaged embryos annotated” value in test [3] is 0. The “pronephric angle neck segment” value in test [4] is 1.97 ± 0.07.
In the same order, the values of `COc1cc(C(=O)NS(=O)(=O)c2ccccc2C)ccc1Cc1cn(C)c2ccc(NC(=O)OC3CCCC3)cc12` [Zafirlukast] are 0.957 ± 0.46, 0.9694 ± 0.0078, 1 and 1.09 ± 0.065.
Regarding `CC[C@H](C)C(=O)O[C@H]1C[C@@H](C)C=C2C=C[C@H](C)[C@H](CC[C@@H]3C[C@@H](O)CC(=O)O3)[C@H]21` [Lovastatin], the glomerular separation in test [1] was 5.64 ± 2.1. The same molecule showed a glomerular width in test [2] of 0.622 ± 0.012. In test [3], the “fraction of imaged embryos annotated” value is 0. Also, in test [4], the “pronephric angle neck segment” value came to 1.54 ± 0.057.
With `O=C(O)CN(CCN(CC(=O)O)CC(=O)O)CCN(CC(=O)O)CC(=O)O` [Pentetic acid], the glomerular separation in test [1] turned out to be 1.23 ± 0.47. In test [2], this molecule had a glomerular width of 0.98 ± 0.017. In test [3], the “fraction of imaged embryos annotated” value was 0.917. In addition, the “pronephric angle neck segment” value in test [4] came out at 0.9888 ± 0.0057.
Turning to `CN(C)CCOC(c1ccccc1)c1ccccc1` [Diphenhydramine hydrochloride], in test [1], the glomerular separation was determined as 0.907 ± 0.28. For the same molecule, in test [2], the glomerular width worked out at 1.03 ± 0.0021. Besides, in test [3], the “fraction of imaged embryos annotated” value stood at 0.75. For the same molecule, the “pronephric angle neck segment” value in test [4] is 0.942 ± 0.016.
As to `CC(C)(C)NC(=O)[C@H]1CC[C@H]2[C@@H]3CC[C@H]4NC(=O)C=C[C@]4(C)[C@H]3CC[C@]12C` [Finasteride], the glomerular separation in test [1] turned out to be 0.797 ± 0.34. For the same molecule, the glomerular width in test [2] came to 0.937 ± 0.018. In test [3], the “fraction of imaged embryos annotated” value came out at 0.917. For the same molecule, the “pronephric angle neck segment” value in test [4] stood at 1.04 ± 0.023.
In turn, `OCCN1CCN(CCCN2c3ccccc3Sc3ccc(C(F)(F)F)cc32)CC1` [Fluphenazine dihydrochloride] had a glomerular separation in test [1] of 1.03 ± 0.53. The molecule further had a glomerular width in test [2] of 1.07 ± 0.02. Further, the “fraction of imaged embryos annotated” value in test [3] came out at 0.833. Also, in test [4], the “pronephric angle neck segment” value was 0.932 ± 0.013.
The matching figures for `COc1cc(C(=O)N2CCOCC2)cc(OC)c1OC` [Trimetozine]: 1.03 ± 0.47, 0.984 ± 0.065, 0.917 and 1.01 ± 0.06.
`COc1ccc2c3c1O[C@H]1C[C@@H](O)C=C[C@@]31CCN(C)C2` [Galanthamine hydrobromide]: the glomerular separation in test [1] turned out to be 1.08 ± 0.38. The glomerular width in test [2] came to 1.04 ± 0.0055. For the same molecule, in test [3], the “fraction of imaged embryos annotated” value came to 0.917. In test [4], the “pronephric angle neck segment” value is 0.964 ± 0.029.
The matching figures for `C[C@@H](c1ncncc1F)[C@](O)(Cn1cncn1)c1ccc(F)cc1F` [Voriconazole]: 0.875 ± 0.21, 1.02 ± 0.015, 0.5 and 1.01 ± 0.027.
In test [1], `Cc1c(N(C)CS(=O)(=O)O)c(=O)n(-c2ccccc2)n1C` [Dipyrone] registered a glomerular separation of 0.952 ± 0.36. In test [2], this molecule returned a glomerular width of 0.936 ± 0.012. For the same molecule, the “fraction of imaged embryos annotated” value in test [3] came out at 0.917. The “pronephric angle neck segment” value in test [4] is 0.993 ± 0.021.
The matching figures for `CO[C@@]1(NC(=O)Cc2cccs2)C(=O)N2C(C(=O)O)=C(COC(N)=O)CS[C@@H]21` [Cefoxitin sodium salt]: 0.796 ± 0.27, 0.975 ± 0.012, 0.833 and 0.968 ± 0.04.
In the case of `Cc1cn([C@H]2C[C@H](N=[N+]=[N-])[C@@H](CO)O2)c(=O)[nH]c1=O` [Zidovudine, AZT], the glomerular separation in test [1] was found to be 1 ± 0.41. The glomerular width in test [2] is 1.06 ± 0.08. For the same molecule, the “fraction of imaged embryos annotated” value in test [3] was determined as 1. Further, the “pronephric angle neck segment” value in test [4] was 0.991 ± 0.018.
In turn, `CC(C)Cn1cnc2c(N)nc3ccccc3c21` [Imiquimod] gave a glomerular separation in test [1] of 0.76 ± 0.31. The glomerular width in test [2] worked out at 0.944 ± 0.089. Further, the “fraction of imaged embryos annotated” value in test [3] was found to be 1. Moreover, in test [4], the “pronephric angle neck segment” value came out at 0.978 ± 0.037.
Take `C[C@]12CC[C@@H]3c4ccc(O)cc4CC[C@H]3[C@@H]1C[C@@H](O)[C@@H]2O` [Estriol]: the glomerular separation in test [1] was 0.626 ± 0.2. The same molecule registered a glomerular width in test [2] of 1.03 ± 0.042. The “fraction of imaged embryos annotated” value in test [3] is 0.917. The “pronephric angle neck segment” value in test [4] turned out to be 1.026 ± 0.0015.
In test [1], `CN(C)C(=N)NC(=N)N` [Metformin hydrochloride] yielded a glomerular separation of 0.804 ± 0.19. In test [2], this molecule came in with a glomerular width of 0.93 ± 0.035. Also, in test [3], the “fraction of imaged embryos annotated” value worked out at 0.833. Also, in test [4], the “pronephric angle neck segment” value is 1.08 ± 0.042.
On to `C[C@@H]1CCC[C@H](C)N1NC(=O)c1ccc(Cl)c(S(N)(=O)=O)c1` [Clopamide], for which the glomerular separation in test [1] was 0.881 ± 0.2. In addition, the glomerular width in test [2] stood at 1.01 ± 0.02. Besides, the “fraction of imaged embryos annotated” value in test [3] was 0.917. The “pronephric angle neck segment” value in test [4] amounted to 0.98 ± 0.051.
The matching figures for `COC(=O)Nc1nc2cc([S+]([O-])c3ccccc3)ccc2[nH]1` (stereo not drawn) [Oxfendazol]: 1.06 ± 0.33, 1.05 ± 0.043, 0.833 and 1.036 ± 0.006.
As for `CC(COc1ccccc1)NC(C)C(O)c1ccc(O)cc1` (stereo not drawn) [Isoxsuprine hydrochloride], in test [1], the glomerular separation was 1.07 ± 0.26. This molecule gave a glomerular width in test [2] of 1.08 ± 0.024. Besides, the “fraction of imaged embryos annotated” value in test [3] was found to be 1. Further, the “pronephric angle neck segment” value in test [4] came to 0.928 ± 0.029.
In turn, `CN(C)CCC(c1ccc(Cl)cc1)c1ccccn1` (stereo not drawn) [Chlorpheniramine maleate] had a glomerular separation in test [1] of 1.56 ± 0.77. The same molecule came in with a glomerular width in test [2] of 1.04 ± 0.042. The “fraction of imaged embryos annotated” value in test [3] worked out at 0.667. Besides, the “pronephric angle neck segment” value in test [4] stood at 0.969 ± 0.0027.
